Source: PubChem BioAssay (NCATS)
Results filed as inconclusive are left out. The source made the active and inactive calls. The call rests on the fitted dose curve; in most records, active means well fitted inhibition curve with a large enough effect; inconclusive means small, poorly fitted or top-dose-only effect; inactive means flat fitted curve, though single readings scatter.

What follows are molecules tested on PC26 (assay: qHTS profiling for inhibitors of Plasmodium falciparum proliferation (AID 504749;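 further: 0% = DMSO vehicle and full inhibition = artemisinin control; nearly all actives have a fitted effect of over 60% in size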)). Conditions: P. falciparum in erythrocytes, SYBR Green DNA, 72 h; series mostly up to 28.7 µM; activity, negative = inhibition: at the top concentration.
Summary of the method: (§1)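 Quantitative HTS: compounds pinned into medium, infected erythrocytes added (0.3% parasitemia, 2.5% hematocrit), 72 h culture at 37 C under 5% CO2. Saponin/Triton lysis with SYBR Green I, overnight RT, then fluorescence read.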
With `COc1ccc2c3c1O[C@H]1C[C@@H](O)C=C[C@@]31CCN(C)C2` the “activity, negative = inhibition” value was -0.545% (inactive).
In the case of `O=C(COc1ccc(Cl)cc1)OCCNC12CC3CC(CC(C3)C1)C2`, the “activity, negative = inhibition” value is reported as -2.06% (inactive).
With `CCCCC(CC)COC(=O)CC(C(=O)OCC(CC)CCCC)S(=O)(=O)O` (stereo not given) the “activity, negative = inhibition” value was 2.07% (inactive).
For `Oc1cc(O)c2c(c1)OC(c1ccc(O)c(O)c1)C(O)C2` (stereo not given), the “activity, negative = inhibition” value was -18.9% (inactive).
In the case of `C#CCOc1ccc2c(C)cc(=O)oc2c1`, the “activity, negative = inhibition” value is reported as 1.1% (inactive).
For `Nc1c(Br)cc(Br)cc1CNC1CCC(O)CC1` (stereo not given), the “activity, negative = inhibition” value was -10.8% (inactive).
For `CC(O)CO` (stereo not given), the “activity, negative = inhibition” value was -11% (inactive).
`C#C[C@]1(O)CC[C@H]2[C@@H]3CCC4=CCCC[C@@H]4[C@H]3C(=C)C[C@@]21CC` was tested, and the “activity, negative = inhibition” value was -1.51% (inactive).
`CC1(C)C(C=C(Cl)Cl)C1C(=O)OCc1cccc(Oc2ccccc2)c1` (stereo not given) was tested, and the “activity, negative = inhibition” value was 5.97% (inactive).
For `CC(=O)Oc1c(C)cc(OCC(O)CNC(C)C)c(C)c1C` (stereo not given), the “activity, negative = inhibition” value was -5.27% (inactive).
With `CCCCC(C)(O)C/C=C/[C@H]1[C@H](O)CC(=O)[C@@H]1CCCCCCC(=O)OC` (stereo not given in full) the “activity, negative = inhibition” value was -3.45% (inactive).
In the case of `CC(C)N=c1cc2n(-c3ccc(Cl)cc3)c3ccccc3nc-2cc1Nc1ccc(Cl)cc1`, the “activity, negative = inhibition” value is reported as -6.47% [at 12.8 µM] (inactive).
`CCN(CC)CCOc1ccc(-c2nc3cc(Cl)ccc3s2)cc1` was tested, and the “activity, negative = inhibition” value was -12.5% (inactive).

The molecules below were run on PC49 in the same assay as above. Conditions: P. falciparum in erythrocytes, SYBR Green DNA, 72 h; series mostly up to 28.7 µM; activity, negative = inhibition: at the top concentration.
Summary of the method: as §1
`COc1ccc2c3c1O[C@H]1C[C@@H](O)C=C[C@@]31CCN(C)C2` was tested, and the “activity, negative = inhibition” value was 3.95% (inactive).
`O=C(COc1ccc(Cl)cc1)OCCNC12CC3CC(CC(C3)C1)C2` was tested, and the “activity, negative = inhibition” value was -5.89% (inactive).
`Oc1cc(O)c2c(c1)OC(c1ccc(O)c(O)c1)C(O)C2` (stereo not given) was tested, and the “activity, negative = inhibition” value was 4.91% (inactive).
`C#CCOc1ccc2c(C)cc(=O)oc2c1` was tested, and the “activity, negative = inhibition” value was 7.08% (inactive).
For `Nc1c(Br)cc(Br)cc1CNC1CCC(O)CC1` (stereo not given), the “activity, negative = inhibition” value was 1.47% (inactive).
In the case of `CC(O)CO` (stereo not given), the “activity, negative = inhibition” value is reported as 8.23% (inactive).
`CC1(C)C(C=C(Cl)Cl)C1C(=O)OCc1cccc(Oc2ccccc2)c1` (stereo not given) was tested, and the “activity, negative = inhibition” value was 8.45% (inactive).
In the case of `CC(=O)Oc1c(C)cc(OCC(O)CNC(C)C)c(C)c1C` (stereo not given), the “activity, negative = inhibition” value is reported as 1.53% (inactive).
In the case of `CCCCC(C)(O)C/C=C/[C@H]1[C@H](O)CC(=O)[C@@H]1CCCCCCC(=O)OC` (stereo not given in full), the “activity, negative = inhibition” value is reported as 3.79% (inactive).
With `CC(C)N=c1cc2n(-c3ccc(Cl)cc3)c3ccccc3nc-2cc1Nc1ccc(Cl)cc1` the “activity, negative = inhibition” value was 6.98% [at 12.8 µM] (inactive).
For `CCN(CC)CCOc1ccc(-c2nc3cc(Cl)ccc3s2)cc1`, the “activity, negative = inhibition” value was -13.1% (inactive).

What follows are molecules tested on SC27B in the same assay as above. Conditions: P. falciparum in erythrocytes, SYBR Green DNA, 72 h; series mostly up to 28.7 µM; activity, negative = inhibition: at the top concentration.
Summary of the method: as §1
With `COc1ccc2c3c1O[C@H]1C[C@@H](O)C=C[C@@]31CCN(C)C2` the “activity, negative = inhibition” value was 0.793% (inactive).
`O=C(COc1ccc(Cl)cc1)OCCNC12CC3CC(CC(C3)C1)C2` was tested, and the “activity, negative = inhibition” value was 2.22% (inactive).
`Oc1cc(O)c2c(c1)OC(c1ccc(O)c(O)c1)C(O)C2` (stereo not given) was tested, and the “activity, negative = inhibition” value was -3.27% (inactive).
`C#CCOc1ccc2c(C)cc(=O)oc2c1` was tested, and the “activity, negative = inhibition” value was 1.66% (inactive).
For `Nc1c(Br)cc(Br)cc1CNC1CCC(O)CC1` (stereo not given), the “activity, negative = inhibition” value was -5.87% (inactive).
With `CC(O)CO` (stereo not given) the “activity, negative = inhibition” value was 7.76% (inactive).
`CC1(C)C(C=C(Cl)Cl)C1C(=O)OCc1cccc(Oc2ccccc2)c1` (stereo not given) was tested, and the “activity, negative = inhibition” value was -0.21% (inactive).
For `CC(=O)Oc1c(C)cc(OCC(O)CNC(C)C)c(C)c1C` (stereo not given), the “activity, negative = inhibition” value was 5.3% (inactive).
`CCCCC(C)(O)C/C=C/[C@H]1[C@H](O)CC(=O)[C@@H]1CCCCCCC(=O)OC` (stereo not given in full) was tested, and the “activity, negative = inhibition” value was 6.75% (inactive).
With `CC(C)N=c1cc2n(-c3ccc(Cl)cc3)c3ccccc3nc-2cc1Nc1ccc(Cl)cc1` the “activity, negative = inhibition” value was -1.86% [at 12.8 µM] (inactive).
For `CCN(CC)CCOc1ccc(-c2nc3cc(Cl)ccc3s2)cc1`, the “activity, negative = inhibition” value was -17.3% (inactive).

What follows are molecules tested on TAB109 in the same assay as above. Conditions: P. falciparum in erythrocytes, SYBR Green DNA, 72 h; series mostly up to 28.7 µM; activity, negative = inhibition: at the top concentration.
Summary of the method: as §1
With `COc1ccc2c3c1O[C@H]1C[C@@H](O)C=C[C@@]31CCN(C)C2` the “activity, negative = inhibition” value was 5.67% (inactive).
In the case of `O=C(COc1ccc(Cl)cc1)OCCNC12CC3CC(CC(C3)C1)C2`, the “activity, negative = inhibition” value is reported as -6.92% (inactive).
`Oc1cc(O)c2c(c1)OC(c1ccc(O)c(O)c1)C(O)C2` (stereo not given) was tested, and the “activity, negative = inhibition” value was 2.99% (inactive).
With `C#CCOc1ccc2c(C)cc(=O)oc2c1` the “activity, negative = inhibition” value was -6.09% (inactive).
In the case of `Nc1c(Br)cc(Br)cc1CNC1CCC(O)CC1` (stereo not given), the “activity, negative = inhibition” value is reported as 0.165% (inactive).
`CC(O)CO` (stereo not given) was tested, and the “activity, negative = inhibition” value was -0.868% (inactive).
`CC1(C)C(C=C(Cl)Cl)C1C(=O)OCc1cccc(Oc2ccccc2)c1` (stereo not given) was tested, and the “activity, negative = inhibition” value was 2.86% (inactive).
With `CC(=O)Oc1c(C)cc(OCC(O)CNC(C)C)c(C)c1C` (stereo not given) the “activity, negative = inhibition” value was 15.8% (inactive).
With `CCCCC(C)(O)C/C=C/[C@H]1[C@H](O)CC(=O)[C@@H]1CCCCCCC(=O)OC` (stereo not given in full) the “activity, negative = inhibition” value was 0.0828% (inactive).
In the case of `CC(C)N=c1cc2n(-c3ccc(Cl)cc3)c3ccccc3nc-2cc1Nc1ccc(Cl)cc1`, the “activity, negative = inhibition” value is reported as 0.986% [at 12.8 µM] (inactive).

What follows are molecules tested on TAB113 in the same assay as above. Conditions: P. falciparum in erythrocytes, SYBR Green DNA, 72 h; series mostly up to 28.7 µM; activity, negative = inhibition: at the top concentration.
Summary of the method: as §1
`COc1ccc2c3c1O[C@H]1C[C@@H](O)C=C[C@@]31CCN(C)C2` was tested, and the “activity, negative = inhibition” value was -0.659% (inactive).
`O=C(COc1ccc(Cl)cc1)OCCNC12CC3CC(CC(C3)C1)C2` was tested, and the “activity, negative = inhibition” value was 3.53% (inactive).
With `Oc1cc(O)c2c(c1)OC(c1ccc(O)c(O)c1)C(O)C2` (stereo not given) the “activity, negative = inhibition” value was -8.32% (inactive).
For `C#CCOc1ccc2c(C)cc(=O)oc2c1`, the “activity, negative = inhibition” value was -1.25% (inactive).
For `Nc1c(Br)cc(Br)cc1CNC1CCC(O)CC1` (stereo not given), the “activity, negative = inhibition” value was 6.08% (inactive).
With `CC(O)CO` (stereo not given) the “activity, negative = inhibition” value was 20.2% (inactive).
For `CC1(C)C(C=C(Cl)Cl)C1C(=O)OCc1cccc(Oc2ccccc2)c1` (stereo not given), the “activity, negative = inhibition” value was -12.3% (inactive).
In the case of `CC(=O)Oc1c(C)cc(OCC(O)CNC(C)C)c(C)c1C` (stereo not given), the “activity, negative = inhibition” value is reported as 4.13% (inactive).
In the case of `CCCCC(C)(O)C/C=C/[C@H]1[C@H](O)CC(=O)[C@@H]1CCCCCCC(=O)OC` (stereo not given in full), the “activity, negative = inhibition” value is reported as 3.48% (inactive).
`CC(C)N=c1cc2n(-c3ccc(Cl)cc3)c3ccccc3nc-2cc1Nc1ccc(Cl)cc1` was tested, and the “activity, negative = inhibition” value was 1.54% [at 12.8 µM] (inactive).

Each molecule was assayed on TAB165 in the same assay as above. Conditions: P. falciparum in erythrocytes, SYBR Green DNA, 72 h; series mostly up to 28.7 µM; activity, negative = inhibition: at the top concentration.
Summary of the method: as §1
`COc1ccc2c3c1O[C@H]1C[C@@H](O)C=C[C@@]31CCN(C)C2` was tested, and the “activity, negative = inhibition” value was 14.3% (inactive).
For `O=C(COc1ccc(Cl)cc1)OCCNC12CC3CC(CC(C3)C1)C2`, the “activity, negative = inhibition” value was -2.77% (inactive).
For `Oc1cc(O)c2c(c1)OC(c1ccc(O)c(O)c1)C(O)C2` (stereo not given), the “activity, negative = inhibition” value was -10.8% (inactive).
In the case of `C#CCOc1ccc2c(C)cc(=O)oc2c1`, the “activity, negative = inhibition” value is reported as 6.93% (inactive).
For `Nc1c(Br)cc(Br)cc1CNC1CCC(O)CC1` (stereo not given), the “activity, negative = inhibition” value was -3.81% (inactive).
`CC(O)CO` (stereo not given) was tested, and the “activity, negative = inhibition” value was 12% (inactive).
With `CC1(C)C(C=C(Cl)Cl)C1C(=O)OCc1cccc(Oc2ccccc2)c1` (stereo not given) the “activity, negative = inhibition” value was -16% (inactive).
With `CC(=O)Oc1c(C)cc(OCC(O)CNC(C)C)c(C)c1C` (stereo not given) the “activity, negative = inhibition” value was -8.04% (inactive).
`CCCCC(C)(O)C/C=C/[C@H]1[C@H](O)CC(=O)[C@@H]1CCCCCCC(=O)OC` (stereo not given in full) was tested, and the “activity, negative = inhibition” value was 1.25% (inactive).
In the case of `CC(C)N=c1cc2n(-c3ccc(Cl)cc3)c3ccccc3nc-2cc1Nc1ccc(Cl)cc1`, the “activity, negative = inhibition” value is reported as -14.9% [at 12.8 µM] (inactive).
